Source: PubChem BioAssay AID1159580 (chemical genetic matrix, 2015)
The campaign covered roughly 5,500 compounds. About 2,000 (36%) were called active. Inconclusive results (about 18%) are left out. Rule as the data show it: active = normalized growth mostly below about 0.91 (no sharp cut-off); inconclusive = no clear call, values can overlap the other calls; inactive = mostly above about 0.92. Some of the results follow.

Assay: chemical genetic growth profiling, strain panel (AID 1159580);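 also: tested at 20 µM; growth read once vehicle control cultures reached saturation at 30 °C; 1 = growth at the plate median or of vehicle wells; lower values mean less growth of the strain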
Conditions: growth OD

Measured: normalized growth

O=C(/C=C(\O)c1ccccc1)c1ccccc1O
inactive: S. cerevisiae deletion strains, locus YKL068W, hits give low values 0.969 | S. cerevisiae deletion strains, locus YKL085W, strain MDH1 (second series), hits give low values 0.963 | S. cerevisiae deletion strains, locus YKL085W, strain MDH1, hits give low values 0.963 | S. cerevisiae deletion strains, locus YLR102C, strain apc9, hits give low values 0.997 | S. cerevisiae deletion strains, locus YLR342W, strain FKS1 (second series), hits give low values 0.849 | S. cerevisiae deletion strains, locus YLR384C, strain iki3, hits give low values 0.92 | S. cerevisiae deletion strains, locus YMR078C, strain ctf18, hits give low values 0.948 | S. cerevisiae deletion strains, locus YMR125W, strain sto1, hits give low values 0.991 | S. cerevisiae deletion strains, locus YNL067W, strain RPL9B, hits give low values 0.929 | S. cerevisiae deletion strains, locus YNL128W, strain TEP1, hits give low values 0.855 | S. cerevisiae deletion strains, locus YNL248C, strain rpa49, hits give low values 0.91 | S. cerevisiae deletion strains, locus YNL250W, strain rad50, hits give low values 0.97 | S. cerevisiae deletion strains, locus YNL271C, strain bni1, hits give low values 0.951 | S. cerevisiae deletion strains, locus YNL298W, strain CLA4, hits give low values 0.926 | S. cerevisiae deletion strains, locus YNL307C, strain MCK1, hits give low values 0.928 | S. cerevisiae deletion strains, locus YOL012C, strain htz1 0.3 | S. cerevisiae deletion strains, locus YOR061W, strain CKA2, hits give low values 0.93 | S. cerevisiae deletion strains, locus YOR080W, strain dia2, hits give low values 0.929 | S. cerevisiae deletion strains, locus YOR136W, strain idh2, hits give low values 0.939 | S. cerevisiae deletion strains, locus YOR316C, strain cot1, hits give low values 0.941 | S. cerevisiae deletion strains, locus YPL106C, strain sse1, hits give low values 0.933 | S. cerevisiae deletion strains, locus YPR119W, strain clb2, hits give low values 0.951 | S. cerevisiae deletion strains, locus YPR141C, strain kar3, hits give low values 0.967
active: S. cerevisiae deletion strains, locus YJL187C, strain SWE1 (second series), hits give low values 0.456 | S. cerevisiae deletion strains, locus YJL187C, strain SWE1, hits give low values 0.785 | S. cerevisiae deletion strains, locus YKL009W, strain mrt4, hits give low values 0.78 | S. cerevisiae deletion strains, locus YKL160W, strain elf1, hits give low values 0.823 | S. cerevisiae deletion strains, locus YKL190W, strain CNB1, hits give low values 0.902 | S. cerevisiae deletion strains, locus YKR001C, strain vps1, hits give low values 0.73 | S. cerevisiae deletion strains, locus YKR026C, strain gcn3, hits give low values 0.895 | S. cerevisiae deletion strains, locus YKR091W, strain srl3, hits give low values 0.904 | S. cerevisiae deletion strains, locus YLL001W, strain dnm1, hits give low values 0.769 | S. cerevisiae deletion strains, locus YLL026W, hits give low values 0.864 | S. cerevisiae deletion strains, locus YLL041C, strain sdh2, hits give low values 0.869 | S. cerevisiae deletion strains, locus YLR027C, strain aat2, hits give low values 0.685 | S. cerevisiae deletion strains, locus YLR039C, strain RIC1, hits give low values 0.137 | S. cerevisiae deletion strains, locus YLR058C, strain SHM2, hits give low values 0.442 | S. cerevisiae deletion strains, locus YLR221C, strain rsa3, hits give low values 0.601 | S. cerevisiae deletion strains, locus YLR258W, strain gsy2, hits give low values 0.818 | S. cerevisiae deletion strains, locus YLR262C, strain YPT6 (second series), hits give low values 0.391 | S. cerevisiae deletion strains, locus YLR262C, strain YPT6, hits give low values 0.463 | S. cerevisiae deletion strains, locus YLR268W, strain sec22, hits give low values 0.836 | S. cerevisiae deletion strains, locus YLR320W, strain mms22, hits give low values 0.767 | S. cerevisiae deletion strains, locus YLR342W, strain FKS1, hits give low values 0.903 | S. cerevisiae deletion strains, locus YLR357W, strain rsc2, hits give low values 0.785 | S. cerevisiae deletion strains, locus YLR370C, strain arc18, hits give low values 0.864 | S. cerevisiae deletion strains, locus YLR371W, strain rom2, hits give low values 0.801 | S. cerevisiae deletion strains, locus YLR418C, strain cdc73, hits give low values 0.64 | S. cerevisiae deletion strains, locus YML016C, strain PPZ1, hits give low values 0.633 | S. cerevisiae deletion strains, locus YML032C, strain rad52, hits give low values 0.453 | S. cerevisiae deletion strains, locus YML120C, strain ndi1, hits give low values 0.589 | S. cerevisiae deletion strains, locus YML124C, strain tub3, hits give low values 0.901 | S. cerevisiae deletion strains, locus YMR058W, strain fet3, hits give low values 0.21 | S. cerevisiae deletion strains, locus YMR129W, hits give low values 0.847 | S. cerevisiae deletion strains, locus YMR205C, strain PFK2, hits give low values 0.613 | S. cerevisiae deletion strains, locus YMR223W, strain ubp8, hits give low values 0.826 | S. cerevisiae deletion strains, locus YMR231W, strain pep5, hits give low values 0.083 | S. cerevisiae deletion strains, locus YMR307W, strain GAS1, hits give low values 0.523 | S. cerevisiae deletion strains, locus YNL071W, strain lat1, hits give low values 0.581 | S. cerevisiae deletion strains, locus YNL153C, strain GIM3, hits give low values 0.582 | S. cerevisiae deletion strains, locus YNL209W, strain ssb2, hits give low values 0.648 | S. cerevisiae deletion strains, locus YNL233W, strain BNI4, hits give low values 0.707 | S. cerevisiae deletion strains, locus YNL322C, strain KRE1 (second series), hits give low values 0.789 | S. cerevisiae deletion strains, locus YNR049C, strain mso1, hits give low values 0.892 | S. cerevisiae deletion strains, locus YNR052C, strain pop2, hits give low values 0.556 | S. cerevisiae deletion strains, locus YOL147C, strain pex11, hits give low values 0.531 | S. cerevisiae deletion strains, locus YOR001W, strain rrp6, hits give low values 0.733 | S. cerevisiae deletion strains, locus YOR069W, strain VPS5, hits give low values 0.719 | S. cerevisiae deletion strains, locus YOR070C, strain gyp1, hits give low values 0.921 | S. cerevisiae deletion strains, locus YOR083W, strain WHI5, hits give low values 0.745 | S. cerevisiae deletion strains, locus YOR106W, strain vam3, hits give low values 0.0896 | S. cerevisiae deletion strains, locus YOR144C, strain elg1, hits give low values 0.724 | S. cerevisiae deletion strains, locus YOR184W, strain ser1, hits give low values 0.703 | S. cerevisiae deletion strains, locus YOR265W, strain rbl2, hits give low values 0.849 | S. cerevisiae deletion strains, locus YOR270C, strain vph1, hits give low values 0.607 | S. cerevisiae deletion strains, locus YOR290C, strain snf2, hits give low values 0.676 | S. cerevisiae deletion strains, locus YPL051W, strain arl3, hits give low values 0.568 | S. cerevisiae deletion strains, locus YPL078C, strain atp4, hits give low values 0.795 | S. cerevisiae deletion strains, locus YPL240C, strain hsp82, hits give low values 0.78 | S. cerevisiae deletion strains, locus YPL241C, strain CIN2, hits give low values 0.928 | S. cerevisiae deletion strains, locus YPR163C, strain tif3, hits give low values 0.755 | S. cerevisiae deletion strains, locus YPR167C, strain met16, hits give low values 0.852 | S. cerevisiae deletion strains, strain wtn01, hits give low values 0.843 | S. cerevisiae strains, strain wild type, hits give low values 0.545
